Source: PubChem BioAssay (Tox21)
“And” between values parts separate entries of the source, which are not always exact repeats. Identical values can stand only once. Inconclusive results are not listed. Where a structure was tested more than once in an assay, its records may differ in their call. The source made the active and inactive calls. Unless noted, calls follow the shape of the dose curve; as a rule, active = well fitted curve in the direction sought with a large enough effect in the repeat runs; inconclusive = weak or mixed curves; inactive = no such curve, though single readings can be large; an effect the other way counts as inactive or inconclusive.

Assays:
[1] = qHTS assay to identify small molecule antagonists of the vitamin D receptor (VDR) signaling pathway - cell viability counter screen (AID 743225); details: VDR-bla HEK293T viability, CellTiter-Glo luminescence, 16 h; series mostly up to 61 µM; also: nearly all actives have a fitted effect of over 50% in size; also: potency is read from the fitted curve at half-maximal effect
Method in brief: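 Viability counter screen run in the same wells as the beta-lactamase reporter assay: HEK 293T VDR-UAS-bla cells, 16 h compound exposure at 37C with 3 nM (final) 1-alpha,25-dihydroxyvitamin D3. CellTiter-Glo luminescence, 30 min, room temperature.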

[2] = qHTS assay to identify small molecule agonists of the NFkB signaling pathway - cell viability counter screen (AID 1159515; calls by dose curve; also: nearly all actives have a fitted effect of over 55% in size; also: potency is read from the fitted curve at half-maximal effect); details: NFkB-bla ME-180 viability, CellTiter-Glo luminescence, 5 h; series mostly up to 61 µM
Method in brief: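 Luminescence from CellTiter-Glo (30 min, room temperature) gives viability, measured in the same wells as the beta-lactamase reporter read. Cells were NFkB-bla ME-180, 2,000 per well, treated 5 hr with compounds.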

[3] = qHTS assay to identify small molecule agonists of the endoplasmic reticulum stress response signaling pathway - cell viability counter screen (AID 1159517; calls by dose curve; also: nearly all actives have a fitted effect of over 50% in size; also: potency is read from the fitted curve at half-maximal effect); details: ESRE-bla HeLa viability, CellTiter-Glo luminescence, 5 h; series mostly up to 61 µM
Method in brief: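 CellTiter-Glo was added to wells already read for beta-lactamase FRET, and luminescence was recorded 30 min later. Cells: ESRE-bla HeLa, 1,500 per well, compound exposure 5 hr at 37 C.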

[4] = qHTS assay to identify small molecule antagonists of the retinoid-related orphan receptor gamma (ROR-gamma) signaling pathway - cell viability counter screen (AID 1159520); details: Tet-on RORgamma CHO cells viability, ATP luminescence, 16 h; series mostly up to 92.4 µM; also: nearly all actives have a fitted effect of over 50% in size; also: potency is read from the fitted curve at half-maximal effect
Method in brief: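 Tet-on ROR gamma CHO cells (1,000/well) were plated 4 hr, given compounds in DMSO for 2 hr at 37 C, then induced with 1 uM final doxycycline for 16 hr. Viability was read as ATP by CellTiter-Glo luminescence after 30 min.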

[5] = qHTS assay to identify small molecule agonists of the AP-1 signaling pathway - cell viability counter screen (AID 1159525; calls by dose curve; also: nearly all actives have a fitted effect of over 55% in size; also: potency is read from the fitted curve at half-maximal effect); details: ME-180 AP-1-bla cells viability, ATP luminescence, 5 h; series mostly up to 76.8 µM
Method in brief: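 ME-180 AP-1-bla, 2500 cells/well, Opti-MEM + 0.5% dialyzed FBS; overnight 37 °C; cpd 15-pt titration, 5 h 37 °C; CellTiter-Glo 30 min RT; luminescence read; normalised to TOAB and DMSO controls.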

[6] = qHTS assay to identify small molecule antagonists of the retinoid acid receptor (RAR) signaling pathway - cell viability counter screen (AID 1159551); details: C3RL4 cells viability, ATP luminescence (CellTiter-Glo), 6 h; series mostly up to 92.4 µM; also: nearly all actives have a fitted effect of over 35% in size; also: potency is read from the fitted curve at half-maximal effect
Method in brief: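 Luminescent ATP quantitation (CellTiter-Glo) gave cell viability in C3RL4 cells exposed to test chemicals for 6 h at 37 C alongside 1 uM final retinol.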

[7] = qHTS assay to identify small molecule agonists of the retinoic acid receptor (RAR) signaling pathway (AID 1159553); details: C3RL4 RARE luciferase reporter, agonist, 6 h; series mostly up to 73.3 µM
Method in brief: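 Luminescence from a RARE-driven luciferase reporter in C3RL4 cells served as the read-out, measured after 30 min with detection reagent at room temperature. Compounds in DMSO were applied for 6 hr at 37 C following overnight seeding.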

[8] = qHTS assay to identify small molecule agonists of the vitamin D receptor (VDR) signaling pathway - cell viability counter screen (AID 743224); details: VDR-bla HEK293T viability, CellTiter-Glo luminescence, 16 h; series mostly up to 62.6 µM; also: nearly all actives have a fitted effect of over 50% in size; also: potency is read from the fitted curve at half-maximal effect
Method in brief: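 Luminescence from CellTiter-Glo, read after 30 min at room temperature, reports viability of VDR-bla cells treated with compounds for 16 h at 37C in the wells used for the beta-lactamase FRET read.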

[9] = qHTS assay to identify small molecule agonists of the AP-1 signaling pathway (AID 1159526; calls by dose curve; also: potency is read from the fitted curve at half-maximal effect); details: ME-180 (cervical carcinoma) AP-1-bla reporter, beta-lactamase FRET ratio, 5 h; series mostly up to 76.8 µM
[10] = qHTS assay to identify small molecule agonists of the RXR signaling pathway - cell viability counter screen (AID 1159529); details: RXR-alpha-bla HEK293T viability, CellTiter-Glo, 16 h; series mostly up to 76.8 µM; also: nearly all actives have a fitted effect of over 50% in size; also: potency is read from the fitted curve at half-maximal effect
Method in brief: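 Luminescence from CellTiter-Glo (30 min, RT) measured viability in the same wells as the beta-lactamase reporter readout. Cells: GeneBLAzer RXR-alpha HEK 293T, 2% charcoal-stripped FBS. Compound exposure 16 hr, 37 C.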

[11] = qHTS assay to identify small molecule antagonists of the retinoic acid receptor (RAR) signaling pathway (AID 1159552; also: nearly all actives have a fitted effect of over 50% in size; also: potency is read from the fitted curve at half-maximal effect); details: C3RL4 RARE luciferase reporter, retinol-stimulated, 6 h; series mostly up to 92.4 µM
Method in brief: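 Luminescence from a RARE luciferase reporter in C3RL4 cells served as read-out. Cells received compounds together with 1 uM final retinol and incubated 6 hr at 37 C before detection reagent was added for 30 min at room temperature.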

[12] = molecular target: Nuclear receptor ROR-gamma (Homo sapiens) (UniProt P51449); test: qHTS assay to identify small molecule antagonists of the retinoid-related orphan receptor gamma (ROR-gamma) signaling pathway (AID 1159521; also: nearly all actives have a fitted effect of over 50% in size; also: potency is read from the fitted curve at half-maximal effect); details: Tet-on RORgamma CHO cells, RORE-luciferase, 16 h; series mostly up to 92.4 µM
Method in brief: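 Luminescence readout (ONE-Glo, 30 min RT) after 16 h doxycycline induction; loss of signal scored as antagonism. CHO cells with TET-inducible RORγ and RORE-LUC reporter; compounds added 2 h before 1 uM final doxycycline.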

[13] = molecular target: Retinoic acid receptor RXR-alpha (Homo sapiens) (UniProt P19793); test: qHTS assay to identify small molecule agonists of the RXR signaling pathway (AID 1159527; calls by dose curve; also: nearly all actives have a fitted effect of over 35% in size); details: HEK293T RXRa-UAS-bla, beta-lactamase ratio, 16 h; series mostly up to 76.8 µM
Method in brief: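 Agonist mode; 9-cis retinoic acid positive control. HEK 293T UAS-bla reporter cells, 2% charcoal-stripped FBS, 16 hr compound exposure at 37 C/5% CO2. LiveBLAzer B/G FRET substrate 2 hr RT; ex 405, em 460/530 nm.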

[14] = qHTS assay to identify small molecule antagonists of the estrogen related receptor (ERR) signaling pathway - cell viability counter screen (AID 1224818); details: ERR reporter cell line viability counter screen; series mostly up to 46.1 µM;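 also: viability measured after 17.5 h of compound exposure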
Method in brief: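 Multiplexed counter screen to separate cytotoxic compounds from true ERR modulators. ERR cells received DMSO-dissolved compounds after a 6 h pre-incubation, were exposed 17.5 h at 37 C, then assayed with CellTiter-Fluor fluorescence.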

[15] = qHTS assay to identify small molecule antagonists of the estrogen related receptor (ERR) signaling pathway (AID 1224819); details: ERR reporter cell line, luciferase inhibition; series mostly up to 46.1 µM
Method in brief: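 Seed ERR cells 2,000/well; rest 6 h at 37 C/5% CO2; pin compounds in DMSO; incubate 18 h at 37 C; add One-Glo; wait 30 min at room temperature; measure luminescence.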

[16] = qHTS assay to identify small molecule agonists of the estrogen related receptor (ERR) signaling pathway (AID 1224820); details: ERR reporter cell line, luciferase agonist mode; series mostly up to 46.1 µM
Method in brief: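 ERR reporter cell line (from NTP), 2,000 cells/well, incubated 6 h before compound addition, then 18 h at 37 C. Luminescence measured 30 min after One-Glo reagent at room temperature.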

[17] = system: estrogen-related receptor alpha (ERRalpha) with PGC-1alpha coactivator, human; test: qHTS assay to identify small molecule antagonists of the estrogen related receptor signaling pathway with the pleiotropic PPARgamma coactivator (PGC) (AID 1224821; calls by dose curve); details: ERR/PGC reporter cell line, luciferase, antagonist mode; series mostly up to 46.1 µM
Method in brief: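 PGC/ERR reporter cell line, plated 6 h before compound addition, then exposed 18 h at 37 °C. Luciferase activity read by luminescence 30 min after One-Glo addition; decrease indicates antagonism.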

[18] = qHTS assay to identify small molecule agonists of the estrogen related receptor signaling pathway with the pleiotropic PPARgamma coactivator (PGC) (AID 1224823); details: ERR/PGC reporter cell line, luciferase agonist mode; series mostly up to 46.1 µM
Method in brief: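 PGC/ERR reporter cells seeded 6 h, then exposed to compounds (23 nL in DMSO) for 18 h at 37 C. One-Glo luciferase luminescence read after 30 min at room temperature.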

Measured: Potency

Chain of Retinoic acid receptor RXR-alpha (Homo sapiens) (P19793 whole entry, looked up): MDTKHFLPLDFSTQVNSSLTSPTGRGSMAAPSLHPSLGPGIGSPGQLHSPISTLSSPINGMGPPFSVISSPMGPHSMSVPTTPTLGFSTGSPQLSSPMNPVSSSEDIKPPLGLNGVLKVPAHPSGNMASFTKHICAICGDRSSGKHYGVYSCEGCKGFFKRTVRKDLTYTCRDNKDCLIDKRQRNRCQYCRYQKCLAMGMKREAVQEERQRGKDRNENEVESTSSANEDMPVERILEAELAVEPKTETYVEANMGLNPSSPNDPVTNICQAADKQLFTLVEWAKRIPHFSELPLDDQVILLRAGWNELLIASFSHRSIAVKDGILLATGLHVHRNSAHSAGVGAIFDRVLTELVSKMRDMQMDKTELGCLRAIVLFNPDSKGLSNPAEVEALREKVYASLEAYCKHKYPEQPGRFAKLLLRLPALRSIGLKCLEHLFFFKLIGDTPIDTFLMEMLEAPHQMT

CCCN(CCC)C(=O)C(CCC(=O)OCCCN1CCN(CCOC(=O)Cc2c(C)n(C(=O)c3ccc(Cl)cc3)c3ccc(OC)cc23)CC1)NC(=O)c1ccccc1 (stereo not given)
inactive: [3] | [4] | [5] | [6] | [7]
active: [1] 26.8 µM | [2] 21.3 µM

CCOC(=O)/C=C(C)/C=C/C=C(C)/C=C/c1c(C)cc(OC)c(C)c1C
inactive: [8] | [1] | [2] | [3] | [4] | [9] | [10] | [6] | [11]

CCCCCCCCCCn1cc[n+](CCCCCCCCCC)c1C
active: [8] 15.5 µM | [1] 6.93 µM | [2] 55 µM | [3] 34.7 µM | [4] 19.4 µM | [10] 6.93 µM | [11] 24.4 µM

c1cc(C(c2ccc(OCC3CO3)cc2)c2ccc(OCC3CO3)cc2)ccc1OCC1CO1 (stereo not given)
inactive: [2] | [3] | [5]

CCCCN(CCCC)C(=O)N(CCCC)CCCC
inactive: [8] | [1] | [2] | [4] | [12] | [5] | [13] | [6] | [11] | [7]

CC(C)(C)NC(=O)[C@@H]1C[C@@H]2CCCC[C@@H]2CN1C[C@@H](O)[C@H](Cc1ccccc1)NC(=O)[C@H](CC(N)=O)NC(=O)c1ccc2ccccc2n1
active: [8] 44.2 µM | [2] 55.7 µM | [3] 49.6 µM | [12] 55.2 µM | [10] 24.9 µM

Nc1ccc(N)c2ccccc12
active: [1] 43.6 µM | [2] 11 µM | [3] 0.775 µM | [5] 54.9 µM | [10] 21.8 µM | [6] 68.5 µM

N/C(=N\N=C\c1ccc(Cl)cc1)N/N=C/c1ccc(Cl)cc1
inactive: [7]
active: [8] 26.6 µM | [2] 13.4 µM | [3] 23.9 µM | [5] 13.4 µM | [10] 19 µM

CC[C@H]1O[C@]2(CC[C@@H]1C)C[C@@H]1C[C@@H](C/C=C(\C)C[C@@H](C)/C=C/C=C3\CO[C@@H]4[C@H](O)C(C)=C[C@@H](C(=O)O1)[C@]34O)O2
active: [8] 17.2 µM | [1] 21.7 µM | [2] 24.3 µM | [3] 24.3 µM | [5] 21.7 µM | [6] 68 µM

CN1CCN(CCC(=O)N2c3ccccc3Sc3ccc(C(F)(F)F)cc32)CC1
active: [8] 21.1 µM | [1] 12 µM | [10] 23.9 µM | [11] 29.8 µM
inactive: [2] | [3] | [5]

C=CC(=O)OCC(CO)(COCC(COC(=O)C=C)(COC(=O)C=C)COC(=O)C=C)COC(=O)C=C
active: [8] 3.84 µM | [1] 5.43 µM | [2] 48.4 µM | [3] 3.42 µM | [12] 2.7 µM | [10] 8.6 µM | [6] 53.8 µM | [11] 7.6 µM

On1ccccc1=S
active: [8] 0.61 µM | [2] 0.385 µM | [4] 5.39 µM | [12] 0.303 µM | [5] 21.7 µM | [10] 2.43 µM
inactive: [1]

Nc1c2ccccc2nc2ccccc12
inactive: [8] | [2] | [3] | [12] | [9]

ON=C1CCCC1
inactive: [1] | [2] | [3] | [5] | [9] | [13] | [11]

Cc1cc(CCN2CCN(c3nsc4ccccc34)CC2)cc2c1NC(=O)CC2(C)C
active: [8] 17.4 µM | [1] 19.5 µM | [2] 54.9 µM | [4] 61.1 µM | [12] 9.69 µM | [5] 54.9 µM | [10] 11 µM | [11] 30.6 µM

Oc1cccc(-c2c3nc(c(-c4cccc(O)c4)c4ccc([nH]4)c(-c4cccc(O)c4)c4nc(c(-c5cccc(O)c5)c5ccc2[nH]5)CC4)C=C3)c1
inactive: [2] | [3]
active: [10] 23.9 µM

O=c1c(-c2ccccc2)c1-c1ccccc1
inactive: [2] | [3]
active: [12] 18.8 µM | [11] 4.22 µM

CCCCCCCCOc1ccccc1C(=O)Nc1ccc(C(=O)OCC[N+](C)(CC)CC)cc1
active: [2] 12 µM
inactive: [8] | [3] | [12] | [7]

Clc1ccccc1C(c1ccccc1)(c1ccccc1)n1ccnc1
68.6 µM (active) and inactive: [6]
active: [12] 2.73 µM and 7.5 µM | [10] 21.9 µM | [11] 19.3 µM | [15] 12.8 µM | [17] 20.3 µM
inactive: [1] | [2] | [7] | [14] | [16] | [18]
21.9 µM (active) and inactive: [5]
24.3 µM (active) and inactive: [4]

O=C1CCCCCN1SSN1CCCCCC1=O
active: [12] 24.3 µM
inactive: [2] | [3] | [10] | [6]

CCCCCCCCCOC(=O)c1ccc(O)cc1
active: [8] 17.1 µM | [1] 24.2 µM | [2] 54.2 µM | [3] 54.2 µM | [5] 38.3 µM | [10] 24.2 µM

O=C1CCCc2c1cc1ccc3cccc4ccc2c1c34
inactive: [8] | [1] | [2] | [3] | [5] | [10] | [6] | [11]
active: [9] 22.2 µM

Cc1cc2c(cc1C(F)(F)F)N(C(=O)Nc1ccc(Oc3cccnc3C)nc1)CC2
inactive: [1] | [2] | [3] | [10] | [11] | [7]
active: [8] 31.4 µM

C=C(C)C(=O)OCC[N+](C)(C)C
inactive: [8] | [1] | [2] | [4] | [12] | [5] | [13] | [10] | [6] | [11] | [7]
